Test results published in PubChem BioAssay (NCI).
Where “and” joins values, the source holds several entries; their conditions need not be identical. Equal values may be shown once. About 83,000 compounds went through this panel and 20% of them were active in at least one assay; those are over-represented in the sample as a whole.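 48-hour exposure, single concentration, 96-well plates; percent growth endpoint where 0 means no net growth. Active: below 10.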 Calls of active or inactive are those of the source.

How the values were obtained:
Test in all cases: NCI-60 one-dose screen, 48 h (100 = growth as untreated, 0 = no growth, -100 = all killed)
[1] = tested on: T-47D breast
[2] = tested on: BT-549 breast
[3] = tested on: MDA-MB-435 melanoma
[4] = tested on: SW-620 colon
[5] = tested on: MCF7 breast
[6] = tested on: HCT-116 colon
[7] = tested on: HCC-2998 colon
[8] = tested on: KM12 colon

Measured: growth

COc1ccc(C(=O)/C=C/c2ccc(OCc3ccc(Cl)cc3)cc2)cc1OC
inactive: [1]; 10 µM 73.8% | [1]; 100 µM 41.5% | [2]; 10 µM 115% | [2]; 100 µM 22% | [3]; 10 µM 90.7% | [3]; 100 µM 43.7% | [4]; 10 µM 103% | [5]; 10 µM 84.2% | [6]; 10 µM 90.2% | [7]; 10 µM 101% | [7]; 100 µM 44% | [8]; 10 µM 90.7% | [8]; 100 µM 21.4%
active: [4]; 100 µM 9.15% | [5]; 100 µM 9.31% | [6]; 100 µM -25.8%

CN(Cc1ccccc1)c1nc(Cl)c(C2CC(c3ccc4c(c3)OCO4)=NN2c2cc(Cl)cc(Cl)c2)s1 (stereo unspecified)
inactive: [1]; 10 µM unless noted 86.1% | [2]; 10 µM unless noted 104% | [3]; 10 µM unless noted 97.2% | [4]; 10 µM unless noted 99.1% | [5]; 10 µM unless noted 78.2% | [6]; 10 µM unless noted 87% | [7]; 10 µM unless noted 106%

O=C(Nc1ccc(F)cc1)c1cc2cc(Nc3nc(-c4ccccc4)nc4ccccc34)ccc2oc1=O
inactive: [1]; 10 µM unless noted 95.7% | [2]; 10 µM unless noted 100% | [3]; 10 µM unless noted 108% | [4]; 10 µM unless noted 107% | [5]; 10 µM unless noted 97.9% | [6]; 10 µM unless noted 96.3% | [7]; 10 µM unless noted 113%

Nc1ccccc1SC(CC(=O)c1ccccc1)c1ccc([N+](=O)[O-])cc1 (stereo unspecified)
inactive: [1]; 10 µM unless noted 93.5% and 78.4% | [2]; 10 µM unless noted 83.6% and 86.4% | [3]; 10 µM unless noted 101% and 87.2% | [4]; 10 µM unless noted 51.9% and 45.8% | [5]; 10 µM unless noted 33% and 21.6% | [7]; 10 µM unless noted 101%
active: [6]; 10 µM unless noted -87.1% and -80.5%

CCN(Cc1ccccc1)c1ccc(/C=C2\COc3ccccc3C2=O)cc1
inactive: [1]; 10 µM 78.3% | [1]; 100 µM 12.3% | [2]; 10 µM 95.6% | [2]; 100 µM 16.3% | [3]; 10 µM 95.7% | [4]; 10 µM 87.4% | [4]; 100 µM 28.1% | [5]; 10 µM 81.5% | [5]; 100 µM 17.5% | [6]; 10 µM 86.1% | [6]; 100 µM 30.8% | [7]; 10 µM 102% | [7]; 100 µM 66.8% | [8]; 10 µM 98.3% | [8]; 100 µM 21.8%
active: [3]; 100 µM -44.7%

COc1ccc2nc3cc(Cl)ccc3c(NCCCNCCC(C)O)c2c1 (stereo unspecified)
active: [1]; 10 µM unless noted 4.09% | [2]; 10 µM unless noted -1.95% | [3]; 10 µM unless noted -86.3% | [4]; 10 µM unless noted -22.2% | [5]; 10 µM unless noted -0.546% | [6]; 10 µM unless noted -49.9% | [7]; 10 µM unless noted -60.9%

CC(=O)/C=C/c1ccc(OCc2ccc(Cl)cc2)cc1
inactive: [1]; 10 µM 93.1% | [1]; 100 µM 20.2% | [3]; 10 µM 94.5% | [3]; 100 µM 23.1% | [4]; 10 µM 104% | [4]; 100 µM 70.4% | [5]; 10 µM 94.2% | [5]; 100 µM 46% | [6]; 10 µM 90.5% | [6]; 100 µM 46.1% | [7]; 10 µM 101% | [7]; 100 µM 60.4% | [8]; 10 µM 93.9% | [8]; 100 µM 35.3%

C#CCn1cnc2cnc(Nc3cccc(NC(=O)CCl)c3)nc21
active: [1]; 10 µM unless noted 5.42% [6.25 µM] | [2]; 10 µM unless noted 3.26% [6.25 µM] | [3]; 10 µM unless noted -19.6% [6.25 µM] | [4]; 10 µM unless noted 0.405% [6.25 µM] | [5]; 10 µM unless noted -6.48% [6.25 µM] | [6]; 10 µM unless noted -30.2% [6.25 µM] | [7]; 10 µM unless noted -11.4% [6.25 µM]

CN(C)CCNc1ncc(F)c(-c2cnc3cc(-c4cnn(C)c4)ccn23)n1
inactive: [1]; 0.005 µM 110% | [1]; 30 µM 81.7% | [2]; 0.005 µM 97.8% | [2]; 30 µM 69.4% | [3]; 0.005 µM 101% | [3]; 30 µM 43.1% | [4]; 0.005 µM 103% | [4]; 30 µM 25.7% | [5]; 0.005 µM 93.9% | [5]; 30 µM 49.5% | [6]; 0.005 µM 100% | [6]; 30 µM 24.3% | [7]; 0.005 µM 116% | [7]; 30 µM 54.5% | [8]; 0.005 µM 87.8% | [8]; 30 µM 10.7%

Nc1nc(CSc2n[nH]c(N)n2)nc(Nc2ccccc2)n1
inactive: [1]; 10 µM unless noted 94.5% | [2]; 10 µM unless noted 95.7% | [3]; 10 µM unless noted 94.7% | [4]; 10 µM unless noted 99% | [5]; 10 µM unless noted 93.3% | [6]; 10 µM unless noted 105% | [7]; 10 µM unless noted 110%

O=C1c2cc3c(cc2-c2c1c1ccc(Cl)cc1c(=O)n2CCCn1ccnc1)OCO3
inactive: [7]; 10 µM unless noted 15%
active: [1]; 10 µM unless noted -0.548% | [2]; 10 µM unless noted -20.3% | [3]; 10 µM unless noted -58.8% | [4]; 10 µM unless noted 1.05% | [5]; 10 µM unless noted -9.33% | [6]; 10 µM unless noted -23%

O=C(CCl)n1nnnc1Cc1ccccc1
inactive: [1]; 10 µM unless noted 98.8% | [2]; 10 µM unless noted 93.7% | [3]; 10 µM unless noted 103% | [4]; 10 µM unless noted 101% | [5]; 10 µM unless noted 101% | [6]; 10 µM unless noted 102% | [7]; 10 µM unless noted 94.6%

CN1C(=O)/C(=C/c2ccc(C(=O)Nc3ncc(Cc4ccccc4Cl)s3)cc2)SC1=S
inactive: [1]; 10 µM unless noted 63.4% | [2]; 10 µM unless noted 69.5% | [4]; 10 µM unless noted 62% | [5]; 10 µM unless noted 61.8% | [6]; 10 µM unless noted 63.6% | [7]; 10 µM unless noted 77.5%
active: [3]; 10 µM unless noted -18.5%

Clc1ccc(Nc2nc(Nc3ccc(Cl)cc3)nc(Nc3ccc(-c4cc(-c5cccc(Cl)c5)on4)cc3)n2)cc1
inactive: [1]; 10 µM unless noted 83.3% | [2]; 10 µM unless noted 98.6% | [3]; 10 µM unless noted 104% | [4]; 10 µM unless noted 96.6% | [5]; 10 µM unless noted 86.6% | [6]; 10 µM unless noted 99.6% | [7]; 10 µM unless noted 121%

N#CSc1c[nH]c2ccc(/C=C/C(=O)/C=C(/C=C/c3ccc4[nH]cc(SC#N)c4c3)OB(F)F)cc12
inactive: [7]; 10 µM unless noted 31.9%
active: [1]; 10 µM unless noted -7.65% | [2]; 10 µM unless noted -10.2% | [3]; 10 µM unless noted -77.4% | [4]; 10 µM unless noted 2.13% | [5]; 10 µM unless noted 7.23% | [6]; 10 µM unless noted -49.5%

O=C(NNC(=S)Nc1ccccc1)c1ccncc1
inactive: [1]; 10 µM unless noted 109% | [2]; 10 µM unless noted 88.1% | [3]; 10 µM unless noted 112% | [4]; 10 µM unless noted 113% | [5]; 10 µM unless noted 94.2% | [6]; 10 µM unless noted 104% | [7]; 10 µM unless noted 109%

COc1cc(C(=O)c2ccccc2C(=O)O)c(OC)c2c1CCCC2
inactive: [1]; 10 µM unless noted 90.9% and 95.7% | [2]; 10 µM unless noted 95.8% and 101% | [3]; 10 µM unless noted 100% and 107% | [4]; 10 µM unless noted 98.2% and 106% | [5]; 10 µM unless noted 97.4% and 99.5% | [6]; 10 µM unless noted 95.6% and 95.4% | [7]; 10 µM unless noted 107% and 101%

O=C(Cc1ccc(F)cc1)c1ccccc1
inactive: [1]; 10 µM unless noted 112% | [2]; 10 µM unless noted 97.2% | [3]; 10 µM unless noted 106% | [4]; 10 µM unless noted 110% | [5]; 10 µM unless noted 103% | [6]; 10 µM unless noted 103% | [7]; 10 µM unless noted 106%

Cc1ccc(C(=O)c2ccc(CC(=O)N=Nc3c(O)[nH]c4ccc(OC(F)(F)F)cc34)n2C)cc1
inactive: [1]; 10 µM unless noted 74.5% | [2]; 10 µM unless noted 95.3% | [3]; 10 µM unless noted 97.9% | [4]; 10 µM unless noted 95.7% | [5]; 10 µM unless noted 91.5% | [6]; 10 µM unless noted 97% | [7]; 10 µM unless noted 119%

COc1ccc(CN2CCc3c(Cl)nc(N)nc3C2=O)c(OC)c1
active: [2]; 10 µM unless noted -20.3% [100 µM] | [3]; 10 µM unless noted 1.81% [100 µM] | [4]; 10 µM unless noted -46.8% [100 µM] | [5]; 10 µM unless noted 6.65% [100 µM] | [6]; 10 µM unless noted -72.7% [100 µM] | [7]; 10 µM unless noted -85.9% [100 µM]
inactive: [1]; 10 µM unless noted 12.8% [100 µM]

CN1CCN(CCCN2c3ccccc3Sc3ccc(Cl)cc32)CC1
inactive: [1]; 10 µM unless noted 63.5% | [2]; 10 µM unless noted 85.8% and 91.1% | [3]; 10 µM unless noted 30.3% and 42.4% | [4]; 10 µM unless noted 83.2% and 94% | [5]; 10 µM unless noted 37.2% and 63.8% | [6]; 10 µM unless noted 57.5% and 70.6% | [7]; 10 µM unless noted 66.8%

O=C(/C=C/c1cccc(Oc2ccc(Cl)cc2)c1)c1ccccc1
inactive: [1]; 10 µM 77% | [2]; 10 µM 102% | [3]; 10 µM 94.8% | [4]; 10 µM 19.7% | [5]; 10 µM 11.5% | [6]; 10 µM 55.9% | [7]; 10 µM 107% | [8]; 10 µM 75.3%
active: [1]; 100 µM -72% | [2]; 100 µM -61.3% | [3]; 100 µM -84.8% | [4]; 100 µM -69.7% | [5]; 100 µM -45.3% | [6]; 100 µM -82.2% | [7]; 100 µM -97.8% | [8]; 100 µM -76.8%

O=C1C(c2c[nH]c3ccccc23)=C(c2coc3cc(Br)ccc23)C(=O)N1O
inactive: [1]; 10 µM unless noted 77.5% | [2]; 10 µM unless noted 103% | [3]; 10 µM unless noted 103% | [4]; 10 µM unless noted 102% | [5]; 10 µM unless noted 80.6% | [6]; 10 µM unless noted 96.7% | [7]; 10 µM unless noted 100%

COc1ccc(C(=O)/C=C/c2ccc(OCc3cccc(C(F)(F)F)c3)c(OC)c2)cc1OC
inactive: [1]; 10 µM 54.2% | [1]; 100 µM 11.3% | [2]; 10 µM 95.2% | [3]; 10 µM 86.3% | [3]; 100 µM 12% | [4]; 10 µM 59.1% | [5]; 10 µM 40% | [6]; 10 µM 52.3% | [7]; 10 µM 105% | [7]; 100 µM 10.8% | [8]; 10 µM 72.5% | [8]; 100 µM 12.4%
active: [2]; 100 µM -41.3% | [4]; 100 µM 6.75% | [5]; 100 µM 6.42% | [6]; 100 µM 3.91%

Nc1ccc(/C=N/Nc2ccnc3c(N)cccc23)c2cccnc12
inactive: [7]; 10 µM unless noted 41.5%
active: [1]; 10 µM unless noted -39.5% | [2]; 10 µM unless noted -37.2% | [3]; 10 µM unless noted -84.1% | [4]; 10 µM unless noted -28.3% | [5]; 10 µM unless noted -47.1% | [6]; 10 µM unless noted -93.1%

Nn1c(-c2ccc(Cl)cc2)nc2c(-c3ccc(Cl)cc3)nc3ccc(Cl)cc3c2c1=O
inactive: [2]; 10 µM unless noted 45.1% | [3]; 10 µM unless noted 37.4% | [5]; 10 µM unless noted 21.7% | [7]; 10 µM unless noted 372%
active: [1]; 10 µM unless noted 9.59% | [4]; 10 µM unless noted -66.1% | [6]; 10 µM unless noted -100%

Cc1[nH]c(C(=O)Nc2nc3ccc(NC(=O)CCN)cc3s2)c(Cl)c1Cl
inactive: [1]; 10 µM unless noted 54.8% | [2]; 10 µM unless noted 88.9% | [3]; 10 µM unless noted 91.3% | [4]; 10 µM unless noted 43.7% | [5]; 10 µM unless noted 52.3% | [6]; 10 µM unless noted 59.9% | [7]; 10 µM unless noted 96.4%
